Results filed as inconclusive are left out. A number with no mark means an inactive call. The source made the active and inactive calls. Calls follow the shape of the full dose curve.
Experiment: qHTS assay to identify small molecule agonists of the AP-1 signaling pathway - cell viability counter screen (AID 1159525); also: nearly all actives have a fitted effect of over 55% in size
Conditions: ME-180 (cervical carcinoma) AP-1-bla cells viability, ATP luminescence, 5 h; series mostly up to 76.8 µM; viability change, negative = cytotoxic: at the top concentration
Source text: National Center for Advancing Translational Sciences [NCATS]
NIH Chemical Genomics Center [NCGC]
U.S. Environmental Protection Agency [EPA]
National Institutes of Environmental Health Sciences [NIEHS]
National Toxicology Program [NTP]
U.S. Food and Drug Administration [FDA]
Activator protein-1 (AP-1), a transcription factor, plays an important role in tumor genesis by regulating genes involved in cell proliferation, differentiation, apoptosis, and angiogenesis. AP-1 activity is induced by a complex network of signaling pathways that involves extracellular signals, such as growth factors. The AP-1 protein complex formed from c-Fos and c-Jun binding to the AP-1 response element results in transcriptional activation of genes containing such elements within their promoter.
Low molecular weight molecules have been discovered and developed to modulate various components of these signaling pathways, for example, MAP kinase inhibitors. However, many points of pathway modulation remain untested due to the lack of chemical probes making this signaling locus of general interest.
Using a beta-lactamase reporter-gene under control of the AP-1 response element, a cell-based assay [CellSensor(TM) AP-1-bla ME-180 developed by Invitrogen Corp.] was used to measure EGF-induced signaling. The Tox21 10K library compounds were measured for their ability to positively modulate the action of EC50 EGF on reporter gene activity. Compounds were screened in a 15-pt titration series in 1536-well format. The cytotoxicity of the Tox21 compound library against this cell line was tested in parallel by measuring the intra cellular ATP content in the same wells.
Tox21 Assay Protocol Summary:
2500 cells/5uL in Opti-MEM medium containing 0.5% dialyzed FBS, 0.1 mM NEAA, 1 mM sodium pyruvate and 10 mM HEPES was dispensed into 1536-well black wall/clear bottom plates using a Multidrop dispenser and cells were cultured at 37 degrees Celsius overnight. Next day 23 nL of compounds dissolved in DMSO, positive controls or DMSO were delivered to each well using a pin tool. The plates were incubated at 37 degrees Celsius for 5 hours. 1 uL of LiveBLAzerTM B/G FRET substrate (Solution A+B+C+D) was added to each well using a Flying Reagent Dispenser. After incubated at room temperature for 2.5 hours the plates were measured on an EnVision plate reader at Excitation 405nm, Emission1=460nm and Emission 2=530nm. The %Activity was determined from the ratio of 460nm/530nm.
After the plates were read for Beta-Lactamase assay on Envision; 3 ul Cell Titer Glo (Promega) was added to measure the cytotoxicity and the plates were then incubated at RT in dark for 30 min. The luminescence was read on ViewLux (Perkin Elmer, Shelton, CT) using 6 sec exposure. ViewLux data was expressed as relative luminescence units.
For primary data analysis, raw plate reads for each titration point were first normalized relative to […] EGF control (100%) and DMSO only wells (basal, 0%).
For primary data analysis for viability assay, raw plate reads for each titration point were first normalized Tetra n-octyl ammonium bromide control (-100%) and DMSO (control, 100%).
Potency is read from the fitted curve at half-maximal effect.

| SMILES | viability change, negative = cytotoxic | Potency |
| --- | --- | --- |
| CC=C(Cl)Cl | 3.11% | – |
| C[C@@]12CCC[C@H]1[C@@H]1CC[C@H]3C[C@@H](O)CC[C@]3(C)[C@H]1CC2 | 0.736% [at 35.3 µM] | – |
| C[C@H]1C[C@H](O)c2ccsc2S1(=O)=O | 5.04% [at 35.3 µM] | – |
| CC1CC(C)C(=O)C1=O (stereo not given) | 7.63% | – |
| C=CC(=O)[O-].C=CC(=O)[O-].[Zn+2] | 7.52% | – |
| C=C1C[C@@]23CC[C@H]4[C@@](C)(CCC[C@@]4(C)C(=O)O[C@@H]4O[C@H](CO)[C@@H](O)[C@H](O)[C@H]4O)[C@@H]2CC[C@]1(O[C@@H]1O[C@H](CO)[C@@H](O)[C@H](O[C@@H]2O[C@H](CO)[C@@H](O)[C@H](O)[C@H]2O)[C@H]1O[C@@H]1O[C@H](CO)[C@@H](O)[C@H](O)[C@H]1O)C3 | 0.254% | – |
| C=C(C)C(=O)OCCCCCCCCCCCCC | -4.76% | – |
| Cc1ccccc1S | 7.28% [at 35.3 µM] | – |
| C[C@@H]1CN(CCCn2c3ccccc3c3ccccc32)C[C@H](C)N1 | -3.46% [at 35.3 µM] | – |
| CN1CCCN=C1COC(=O)C(O)(c1ccccc1)C1CCCCC1 (stereo not given) | 18.8% [at 35.3 µM] | – |
| CC1CC(OC(=O)C(O)c2ccccc2)CC(C)(C)N1C (stereo not given) | -0.767% [at 35.3 µM] | – |
| CCC(=O)C1CC(C(C)C)CC=C1C (stereo not given) | -6.24% | – |
| Cc1cccc(O)c1N | – | 44.1 µM (active) |
| O=C(Cn1ccnc1[N+](=O)[O-])NCCO | 5.73% [at 35.3 µM] | – |
| CCOC(C)=O | -1.23% | – |
| Cc1ccc(CO)cc1 | 1.04% | – |
| Cc1ccc(C(C)(C)O)cc1 | -3.78% | – |
| CCOC(=O)OC(C)OC(=O)[C@@H]1N2C(=O)[C@@H](NC(=O)[C@H](N)c3ccccc3)[C@H]2SC1(C)C (stereo not given in full) | -14.8% [at 35.3 µM] | – |
| CCCCCC#CC(=O)OC | -3.79% | – |
| Oc1cccc(Nc2ccccc2)c1 | 2.36% | – |

| SMILES | viability change, negative = cytotoxic | Potency |
| --- | --- | --- |
| CCC(C)COC(C)=O (stereo not given) | -0.402% | – |
| C=CC(C)(CCC=C(C)C)OC(=O)CC(C)C (stereo not given) | -1.08% | – |
| CC[C@]1(O)C[C@H]2CN(CCc3c([nH]c4ccccc34)[C@@](C(=O)OC)(c3cc4c(cc3OC)N(C=O)[C@H]3[C@@](O)(C(=O)OC)[C@H](OC(C)=O)[C@]5(CC)C=CCN6CC[C@]43[C@@H]65)C2)C1 | 0.758% [at 35.3 µM] | – |
| Cc1ccc(OC(=O)c2ccccc2O)cc1 | 3.88% | – |
| CC(=O)OCC[N+](C)(C)C | 1.44% [at 35.3 µM] | – |
| CC(=O)Oc1ccc([N+](=O)[O-])cc1CCl | 3.41% | – |
| N#CCCN(CCO)CCO | 10.3% | – |
| O=C1c2ccccc2C(=O)c2c(O)c(O)cc(O)c21 | -8.25% | – |
| C=C(C)[C@@H]1CCC2=CCC[C@@H](C)[C@]2(C)C1 | -9.26% | – |
| CCCCCCCCOc1ccc(C(=O)O)cc1 | 0.983% | – |
| O=C1Cc2cc(Cl)ccc2N1 | 4.3% [at 35.3 µM] | – |
| O=c1[nH]c2ccc(Cl)cc2o1 | -1.91% | – |
| CC(C)C=O | 0.49% | – |
| O=c1cc(-c2ccccc2)oc2ccc3ccccc3c12 | – | 24.5 µM (active) |
| C/C=C\C/C=C/CCCCCCCCOC(C)=O | 1.31% | – |
| O=C(O)c1ccc(OCCCOc2ccc(C(=O)O)cc2)cc1 | 11.1% [at 35.3 µM] | – |
| COc1ccccc1N1CCN(CCCCNC(=O)c2ccc(-c3ccc(C(C)=O)cc3)cc2)CC1 | -2.97% [at 35.3 µM] | – |
| CNC(=O)c1cnn(-c2nc(N)c3ncn([C@@H]4O[C@H](CO)[C@@H](O)[C@H]4O)c3n2)c1 | -8.43% [at 35.3 µM] | – |
| CCCC(=O)C(=O)O | -29.3% | – |
| CN1CC(=O)N2[C@H](c3ccc4c(c3)OCO4)c3[nH]c4ccccc4c3C[C@@H]2C1=O | 0.773% [at 35.3 µM] | – |

From PubChem BioAssay (Tox21)
